Results as given in PubChem BioAssay AID1053118 (Broad Institute, 2014).
Results with a measured potency or affinity are listed apart. Activity calls are given as the source filed them.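 How the source made its calls: active means fitted half-maximal concentration for ATP signal loss at most twice the top valid dose; inconclusive means flat curve between -70 and -30%, or an invalid fit; inactive means flat within ±30%, wrong direction, or potency past limit.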

Assay: viability loss in HepG2 hepatoma cells – cell-based, cherry-picks, set 5, cytotoxicity control, dose response (AID 1053118);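 further: 0% = neutral control wells and -100% = mitoxantrone positive control wells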
Details: ATP luminescence, 72 h; series mostly up to 26 µM; activity change, negative = cytotoxicity: at the top concentration

Compound | activity change, negative = cytotoxicity
CC(C)CNC(=O)c1coc(=O)c(Br)c1 | 6.5% (inactive)
COC(=O)C[C@@H]1CC[C@H]2[C@H](COc3ccc(NC(=O)Cc4cccs4)cc3C(=O)N2C)O1 | 3.43% [at 23.5 µM] (inactive)
O=S(=O)(c1ccccc1F)N1CC[C@H]2[C@H](CO)Nc3ccc(-c4cccc(F)c4)cc3[C@H]21 | -6.96% [at 23.5 µM] (inactive)
CC(C)(C)[S@@](=O)N1Cc2cc(C(=O)NCc3ccccc3F)nc(-c3cccc(-c4ccncc4)c3)c2[C@H]1CCO | -5.5% (inactive)
C=CCC[C@H](Cc1ccc(F)cc1)C(=O)OC[C@H](Cc1c[nH]c2ccccc12)NC(=O)[C@@H](CC=C)CC(=O)N[C@@H](CO)Cc1ccccc1 | -19.8% (inactive)
C[C@@H]1CN([C@H](C)CO)C(=O)c2cc(NC(=O)CCCN(C)C)ccc2O[C@@H]1CN(C)Cc1ccc(-c2ccccc2)cc1 | -15.6% (inactive)
CC(C)(C)[S@@](=O)N1Cc2cc(C(=O)NCc3ccccc3F)nc(-c3cccc(-c4cncnc4)c3)c2[C@H]1CCO | 4.18% (inactive)
COC(=O)c1c(NC(=O)CN2CCN(c3ccccc3Cl)CC2)sc(C)c1C | -8.69% (inactive)
CCOC(=O)c1cnc(SCc2nc(N)nc(Nc3ccc(OC)cc3)n2)nc1N | 22.1% (inactive)
Cc1ccc(-c2nc3ncccc3o2)cc1NC(=O)c1ccco1 | -3.25% (inactive)
C[C@H]1CN([C@@H](C)CO)C(=O)c2cc(-c3ccccc3)cnc2O[C@@H]1CN(C)C(=O)c1cccc(F)c1 | -10.7% (inactive)
CN(C)C(=O)c1ccc(-c2ccc3c(c2)[C@H]2[C@H](CCN2C(=O)c2ccc(F)cc2)[C@H](CO)N3C)cc1 | -4.89% (inactive)
C[C@H](O)C#Cc1ccc2c(c1)O[C@@H](CN(C)C)[C@H](C)CN([C@@H](C)CO)S2(=O)=O | 4.59% (inactive)
Cc1ccccc1S(=O)(=O)N1CC[C@H]2[C@H](CO)Nc3ccc(-c4ccc(C#N)cc4)cc3[C@H]21 | -3.85% (inactive)
Cc1ccc(O)c(-c2cc(-c3cccc(Br)c3)n[nH]2)c1 | 2.04% (inactive)
Cc1ccc(S(=O)(=O)N2CC3(C)CN(S(=O)(=O)c4ccc(C)cc4)CC(C)(C2)C3=O)cc1 | -20.6% (inactive)
COC(=O)c1cn(CC(=O)NCc2ccco2)c2ccccc12 | -1.99% (inactive)
CC(NC(=O)CSc1ccc(S(=O)(=O)N2CCOCC2)cn1)c1ccc(Cl)cc1Cl (stereo unspecified) | 13.9% (inactive)

Compound | activity change, negative = cytotoxicity
C[C@@H]1CN([C@H](C)CO)C(=O)c2cc(NC(=O)C3CCCCC3)ccc2O[C@@H]1CN(C)Cc1ccc(-c2ccccc2)cc1 | -9.23% (inactive)
Cc1cccc(NC(=O)c2ccc(S(=O)(=O)N3CCCCC3)cc2)n1 | 20.9% (inactive)
N#C[C@@H]1[C@@H](c2ccccc2C2=CCCCC2)[C@H](CO)N1S(=O)(=O)c1ccccc1 | -11.6% (inactive)
COc1ccc(C)cc1N(CC(=O)Nc1cccc(N(C)S(C)(=O)=O)c1)S(C)(=O)=O | -25.4% (inactive)
O=C(c1cccnc1)N1C[C@H]2[C@@H](c3ccccc31)[C@@H](CO)N2CC1CCCC1 | -16.1% (inactive)
C[C@H](CO)N1C[C@H](C)[C@H](CN(C)C)Oc2cc(C#C[C@@H](C)O)ccc2S1(=O)=O | -0.041% (inactive)
COCC(=O)Nc1ccc2c(c1)C(=O)N(C)[C@H]1CC[C@@H](CC(=O)NCc3ccccc3Cl)O[C@H]1CO2 | -14% (inactive)
CSc1ccccc1C(=O)C1CCCN(C(=O)CCc2cccnc2)C1 (stereo unspecified) | -8.03% (inactive)
CN1c2ccc(-c3ccccc3)cc2[C@@H]2[C@@H](CCN2C(=O)CN2CCOCC2)[C@H]1CO | 8.94% [at 23.5 µM] (inactive)
C[C@@H]1CN([C@@H](C)CO)C(=O)c2cccc(NC(=O)Nc3ccc(C(F)(F)F)cc3)c2O[C@H]1CN(C)C(=O)Nc1cccc2ccccc12 | -23.2% (inactive)
Cc1c(NC(=O)c2ccc3nsnc3c2)cccc1[N+](=O)[O-] | 8.97% (inactive)
N#Cc1ccc(-c2ccc3c(c2)[C@@H]2[C@@H](CCN2S(=O)(=O)c2cccc(F)c2)[C@@H](CO)N3)cc1 | 0.13% [at 23.5 µM] (inactive)
C[C@@H]1CN([C@H](C)CO)C(=O)c2cc(-c3ccccc3)cnc2O[C@H]1CN(C)Cc1ccccc1 | -12.2% (inactive)
CCOC(=O)c1nnn(-c2ccc(OC)cc2)c1N | 28.6% (inactive)
CC(C)(C)c1cc(Cl)c(O)c(NC(=S)NC(=O)c2cccnc2)c1 | -3.76% (inactive)
COc1ccccc1N(CC(=O)N(CC(C)C)CC(C)C)S(=O)(=O)c1cccs1 | 16.9% (inactive)
C[C@H](O)C#Cc1ccc2c(c1)O[C@H](CN(C)C)[C@@H](C)CN([C@@H](C)CO)S2(=O)=O | 1.62% (inactive)
C[C@@H]1CN([C@@H](C)CO)C(=O)c2cc(-c3ccncc3)cnc2O[C@@H]1CN(C)C(=O)Cc1cccnc1 | -2.12% (inactive)
